Our source for the activity increase over dofetilide control, less the hit threshold and activity increase over dofetilide control values is PubChem BioAssay AID1835 (Johns Hopkins Ion Channel Center, 2009).

In all, about 2,400 compounds went through this assay and about 750 (31%) were called active.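 The calls were made as follows: active = median signal gain over dofetilide-blocked control wells reaching their mean plus 3 SD, so readout 1 at least 0; inactive = the rest.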 This is one part of the list.

Sequence of Voltage-gated inwardly rectifying potassium channel KCNH2 (Homo sapiens) (Q12809 whole entry, looked up): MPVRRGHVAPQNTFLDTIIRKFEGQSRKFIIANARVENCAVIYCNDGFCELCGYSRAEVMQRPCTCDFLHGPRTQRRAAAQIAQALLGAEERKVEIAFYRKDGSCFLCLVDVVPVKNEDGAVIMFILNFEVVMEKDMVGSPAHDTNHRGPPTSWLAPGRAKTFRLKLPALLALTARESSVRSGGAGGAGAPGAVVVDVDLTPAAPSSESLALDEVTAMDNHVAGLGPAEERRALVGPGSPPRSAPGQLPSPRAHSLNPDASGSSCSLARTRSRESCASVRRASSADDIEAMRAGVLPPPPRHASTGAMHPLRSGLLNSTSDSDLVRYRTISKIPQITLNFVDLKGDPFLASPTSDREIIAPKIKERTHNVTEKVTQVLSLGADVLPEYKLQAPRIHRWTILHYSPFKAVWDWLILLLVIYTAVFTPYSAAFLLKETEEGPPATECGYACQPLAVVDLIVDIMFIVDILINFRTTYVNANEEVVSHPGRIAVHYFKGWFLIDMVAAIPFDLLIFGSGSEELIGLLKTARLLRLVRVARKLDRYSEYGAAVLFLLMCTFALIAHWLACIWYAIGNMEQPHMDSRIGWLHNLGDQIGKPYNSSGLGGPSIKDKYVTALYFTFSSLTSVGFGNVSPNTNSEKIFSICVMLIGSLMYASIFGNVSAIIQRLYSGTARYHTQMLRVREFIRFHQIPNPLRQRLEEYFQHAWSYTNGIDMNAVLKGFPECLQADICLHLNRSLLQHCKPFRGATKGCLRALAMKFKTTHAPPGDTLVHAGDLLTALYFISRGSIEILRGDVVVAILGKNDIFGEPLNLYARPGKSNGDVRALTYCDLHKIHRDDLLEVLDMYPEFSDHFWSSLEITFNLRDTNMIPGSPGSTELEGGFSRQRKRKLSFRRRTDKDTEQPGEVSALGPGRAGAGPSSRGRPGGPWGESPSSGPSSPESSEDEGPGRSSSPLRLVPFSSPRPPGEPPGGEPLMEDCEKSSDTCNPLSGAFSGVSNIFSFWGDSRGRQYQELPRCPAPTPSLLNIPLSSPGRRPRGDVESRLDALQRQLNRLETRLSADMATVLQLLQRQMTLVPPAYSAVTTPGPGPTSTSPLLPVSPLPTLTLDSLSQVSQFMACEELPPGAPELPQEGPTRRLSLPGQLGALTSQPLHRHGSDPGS

This assay has as its target Voltage-gated inwardly rectifying potassium channel KCNH2 (Homo sapiens) (UniProt Q12809). Put plainly: modulators restoring hERG flux under dofetilide – cell-based, thallium flux, duplicate retest, dofetilide IC70, confirmation (AID 1835). To be noted: hERG cell line, FluxOR thallium flux, dofetilide-blocked; at 10 µM; hits give high values.
With `CCOC(=O)c1c(NS(=O)(=O)c2ccccc2)n(CCCOC)c2nc3ccccc3nc12`, the activity increase over dofetilide control, less the hit threshold is 65% (active).
For `CN1C(=O)C(Cc2ccc3c(c2)OCO3)C(=O)N(C)C1=O`, the activity increase over dofetilide control is -15% (inactive).
For `COc1ccc2c3c1OC1C(O)C=CC4C(C2)[N+](C)(C)CCC341` (stereo unspecified), the activity increase over dofetilide control was -2% (inactive).
On the same count and under the same terms, then `O=c1[nH]c(O)c(/C=C2/C=CC(c3cc(Cl)ccc3Cl)=N2)c(=O)[nH]1`, with 30% (active); and `O=C(O)CCC(=O)NCCC1=c2ccccc2=N/C1=C\c1c(O)n(Cc2ccc(F)cc2)c(=S)[nH]c1=O`, with 11% (active).
Consider `Cc1ccc(/C=C2\C(=O)NC(=S)N(c3ccc(F)cc3)C2=O)s1`, for which the activity increase over dofetilide control was 5% (active).
As to `CCOC(=O)Cn1cc([N+](=O)[O-])nc1[N+](=O)[O-]`, the activity increase over dofetilide control, less the hit threshold was -18% (inactive).
For the molecule `COc1cccc(OC)c1C(=O)Nc1nc(N)n(-c2ccccc2)n1`, the activity increase over dofetilide control, less the hit threshold was -22% (inactive).
Turning to `C=CCn1c(O)c(/C=C2/C=c3ccccc3=N2)c(=O)[nH]c1=S`, the activity increase over dofetilide control was 96% (active).
As for `COc1ccc(OC)c(N2C(=O)/C(=C/c3ccco3)C(=O)NC2=S)c1`, the activity increase over dofetilide control is 0% (inactive).
Same read-out and setting: then `CN1C(=O)/C(=C/c2ccc(Cl)s2)C(=O)NC1=S`, with 12% (active).
As for `O=C(COc1ccc(Br)cc1)N1CCN(Cc2ccc3c(c2)OCO3)CC1`, the activity increase over dofetilide control, less the hit threshold is -12% (inactive).
On to `O=S(=O)(c1ccccc1)N1CCCCC1c1cccnc1` (stereo unspecified), for which the activity increase over dofetilide control, less the hit threshold is -17% (inactive).
Take `O=C1NC(=O)C(=Cc2ccc(-c3ccc(Cl)cc3)o2)C(=O)N1`: the activity increase over dofetilide control was -1% (inactive).
For `NS(=O)(=O)c1ccc(-c2ccc(C=C3C(=O)NC(=O)NC3=O)o2)cc1`, the activity increase over dofetilide control is -2% (inactive).
As for `Oc1cccc2cccnc12`, the activity increase over dofetilide control, less the hit threshold was -5% (inactive).
Consider `CC(=NCc1ccco1)c1c(O)n(-c2ccc(C)cc2)c(=O)[nH]c1=O`, for which the activity increase over dofetilide control is -19% (inactive).
Consider `CC/C(=C\C=C\[C@@H]1C=C[C@@H]2CCC[C@H]2[C@@H]1C(=O)c1ccc[nH]1)[C@@H]1O[C@@H]([C@@H](C)C(=O)O)CC[C@@H]1C`, for which the activity increase over dofetilide control, less the hit threshold is 128% (active).
Consider `CCCc1[nH]nc2c1C1(C(=O)N(Cc3ccccc3)c3ccccc31)C(C(=O)OC)=C(N)O2` (stereo unspecified), for which the activity increase over dofetilide control, less the hit threshold is -35% (inactive).
For the molecule `Cc1ccc(S(=O)(=O)NC(Cc2cnc[nH]2)C(=O)O)cc1` (stereo unspecified), the activity increase over dofetilide control, less the hit threshold was -7% (inactive).
For `C1CCC2S[C@H]3CCCCC3NC2C1` (stereo partly specified), the activity increase over dofetilide control, less the hit threshold was -17% (inactive).
For the molecule `N#CC1=C(N)Oc2c(c(=O)oc3ccccc23)C1c1cccnc1` (stereo unspecified), the activity increase over dofetilide control, less the hit threshold is 8% (active).
For the molecule `O=c1c2cc(Br)ccc2[nH]c(=S)n1-c1ccccc1`, the activity increase over dofetilide control, less the hit threshold was 2% (active).
`CC(C)(C)c1ccc(OC(=O)N2CCCCC2)cc1`: the activity increase over dofetilide control, less the hit threshold is -16% (inactive).
On the same count and under the same terms, then `O=C(O)c1c[nH]c2ccc(S(=O)(=O)N(CCCl)CCCl)cc12`, with -11% (inactive); and `O=C1CC(=O)N(c2cccc(C(F)(F)F)c2)C(=O)N1`, with -15% (inactive).
Consider `O=C1NC(=S)N(c2ccc(F)cc2)C(=O)/C1=C/c1ccco1`, for which the activity increase over dofetilide control was 4% (active).
For the molecule `Oc1ccc(CC2(N3CCCC3)CCCCC2)cc1`, the activity increase over dofetilide control, less the hit threshold is -14% (inactive).
Take `Cc1ccccc1N1C(=O)/C(=C/c2ccco2)C(=O)NC1=S`: the activity increase over dofetilide control was 14% (active).
With `COc1ccc(-c2nc(CSCC(=O)N3CCC4(CC3)OCCO4)c(C)o2)cc1OC`, the activity increase over dofetilide control was -23% (inactive).
In the case of `C=CCN1C(=O)/C(=C/c2ccc(Br)s2)C(=O)NC1=S`, the activity increase over dofetilide control was 8% (active).
In the case of `CCCCN1C(=O)/C(=C/c2ccc(N3CCCCCC3)cc2)C(=O)NC1=S`, the activity increase over dofetilide control is -4% (inactive).
On to `CN1C(=O)/C(=C\c2ccc(Br)s2)C(=O)NC1=S`, for which the activity increase over dofetilide control was 26% (active).
As to `CC1N=C(c2ccccc2Cl)c2cc(Br)ccc2NC1=O` (stereo unspecified), the activity increase over dofetilide control was -24% (inactive).
As to `COc1ccccc1N1CCN(Cc2ccc(F)cc2)CC1`, the activity increase over dofetilide control was -10% (inactive).
Still for that read-out and setting: then `O=C(Cn1ncc2c3ccccc3n(Cc3ccccc3F)c2c1=O)N1CCC2(CC1)OCCO2`, with 2% (active).
As to `Cc1ccc(-n2c(O)c(/C=N/Nc3ccccc3)c(=O)[nH]c2=O)cc1C`, the activity increase over dofetilide control was -5% (inactive).
Regarding `CC(=NCc1ccco1)c1c(O)n(C)c(=O)n(C)c1=O`, the activity increase over dofetilide control is -12% (inactive).
Consider `O=C1NC(=O)N(Cc2ccccc2Cl)C(=O)/C1=C/N1CCOCC1`, for which the activity increase over dofetilide control is -7% (inactive).
`CCn1nc(/C=C/c2ccccc2)nc2c(=O)n(C)c(=O)nc1-2`: the activity increase over dofetilide control, less the hit threshold was -22% (inactive).
Still for that read-out and setting: then `CN1CCN(CC#CCOc2ccc(Cl)cc2)CC1`, with -9% (inactive); and `N#CCCn1cc(C(=O)Nc2ccccc2Cl)c(-c2ccc(F)cc2)n1`, with -14% (inactive).
With `O=C1NC(=O)C(=Cc2ccc(-c3cc(Cl)ccc3[N+](=O)[O-])o2)C(=O)N1`, the activity increase over dofetilide control was -20% (inactive).
Turning to `CCCCn1c(O)c(C(CC)=Nc2ccc(OCC)cc2)c(=O)[nH]c1=O`, the activity increase over dofetilide control is -23% (inactive).
In the case of `O=c1c2ccccc2[nH]c(=S)n1-c1ccc2c(c1)OCCO2`, the activity increase over dofetilide control, less the hit threshold was -26% (inactive).
As for `Cc1nc2ccccc2c(=O)n1-c1cc([N+](=O)[O-])cc([N+](=O)[O-])c1`, the activity increase over dofetilide control is -26% (inactive).
In the case of `CN1CCCCC1c1ccc(-c2cccnc2)nc1` (stereo unspecified), the activity increase over dofetilide control, less the hit threshold is -15% (inactive).
Regarding `CN(C)C(=O)O/N=C(\N)COc1ccc(C(C)(C)C)cc1`, the activity increase over dofetilide control, less the hit threshold was -17% (inactive).
With `O=c1[nH]c(=S)[nH]c(O)c1N=Nc1ccc(S(=O)(=O)N2CCc3ccccc32)cc1`, the activity increase over dofetilide control was 25% (active).
`NC(=O)Cn1cc(C(=O)c2ccccc2F)c2ccccc21`: the activity increase over dofetilide control was -9% (inactive).
Regarding `O=c1[nH]c(=S)[nH]c(O)c1/C=C1/C=c2ccccc2=N1`, the activity increase over dofetilide control was 14% (active).
For the molecule `O=C1NC(=O)N(c2ccccc2)C(=O)/C1=C/c1ccc(Sc2ccccc2)o1`, the activity increase over dofetilide control was -6% (inactive).
On to `NCCc1ccc(S(N)(=O)=O)cc1`, for which the activity increase over dofetilide control, less the hit threshold was -18% (inactive).
In the case of `COc1ccc2c(c1)/C(=C/c1cnc[nH]1)C(=O)N2`, the activity increase over dofetilide control, less the hit threshold was -6% (inactive).
As for `O=C1NC(=O)N(CCNc2ncc(C(F)(F)F)cc2Cl)C(=O)C1Cc1ccc(Cl)cc1` (stereo unspecified), the activity increase over dofetilide control was -11% (inactive).
As to `COc1ccc(CN2CCCC(C(=O)c3sccc3C)C2)cc1O` (stereo unspecified), the activity increase over dofetilide control, less the hit threshold was -21% (inactive).
